Results reported in the supplement of paper PMC10849652.
About 7,900 targets were measured; listed, in parts, are those with a hit and a random draw of the rest. About 0.6% of all pairs of compound and target were hits.

Columns and labels:
Experiment in all cases: log2 fold change, soluble protein after heating vs DMSO (PISA); higher = thermal stabilisation; K562 cells, 10 uM, 30 min; active = over 0.2 and 3.5 SD of the protein, either way, in both replicates (recomputed)
[1] = compound: CN1CCN(CCOc2cc(OC3CCOCC3)c3c(Nc4c(Cl)ccc5c4OCO5)ncnc3c2)CC1 [saracatinib]
Outline: (§1)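 Soluble protein was defined as the supernatant after 21,000xg for 90 min. It came from K562 cells at 2×10^6 cells/mL given 10 μM compound for 30 min, heated in aliquots for 3 min across 48°C-58°C, pooled, and extracted in PBS with 0.5% NP-40 at 4°C, and was quantified by TMTpro 16plex LC-MS/MS with equalised channel sums. Thermal stability against control samples, from duplicates, is reported as log2 fold change.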

[2] = compound: CN1CCN(c2nc(C3=C(c4c[nH]c5ccccc45)C(=O)NC3=O)c3ccccc3n2)CC1 [sotrastaurin]
Outline: as §1

[3] = compound: CN1CC[C@H](c2c(O)cc(O)c3c(=O)cc(-c4ccccc4Cl)oc23)[C@H](O)C1 [alvocidib]
Outline: as §1

[4] = compound: CN1CCc2c(c3ccccc3n2Cc2ccc(C(=O)NO)cc2)C1 [Tubastatin A]
Outline: as §1

[5] = compound: CNC(=O)C1=CC=CC=C1NC2=NC(=NC=C2Cl)NC3=C(C=C(C=C3)N4CCOCC4)OC
Outline: as §1

[6] = compound: CNC(=O)c1ccc(Nc2ncc(C(F)(F)F)c(NCc3nccnc3N(C)S(C)(=O)=O)n2)cc1 [defactinib]
Outline: as §1

[7] = compound: CNCc1ccc(-c2[nH]c3cc(F)cc4c3c2CCNC4=O)cc1 [rucaparib]
Outline: as §1

[8] = compound: CNc1nc(-c2ccc3c(N)n[nH]c3c2)cc(N2C[C@@H](C(=O)NC3CCCCC3)CC[C@H]2C)n1
Outline: as §1

[9] = compound: COC(=O)N[C@@H](C)CNc1nccc(-c2cn(C(C)C)nc2-c2cc(Cl)cc(NS(C)(=O)=O)c2F)n1 [encorafenib]
Outline: as §1

[10] = compound: COC(=O)[C@H](CCSC)NC(=O)C1=C(C=C(C=C1)NC[C@H](CS)N)C2=CC=CC=C2
Outline: as §1

[11] = compound: COC1=CC=C(C=C1)CN2C=CC3=C2C=C(C=C3)C(=O)NO
Outline: as §1

[12] = compound: CON(C)C(=O)N1N=C(c2cc(F)ccc2F)S[C@@]1(CCCN)c1ccccc1 [filanesib]
Outline: as §1

[13] = compound: CO[C@H]1C[C@@H]2CC[C@@H](C)[C@@](O)(O2)C(=O)C(=O)N2CCCC[C@H]2C(=O)O[C@H]([C@H](C)C[C@@H]2CC[C@H](n3cnnn3)[C@H](OC)C2)CC(=O)[C@H](C)/C=C(\C)[C@@H](O)[C@@H](OC)C(=O)[C@H](C)C[C@H](C)/C=C/C=C/C=C/1C [zotarolimus]
Outline: as §1

[14] = compound: COc1cc(C(=O)O)ccc1NC(=O)[C@@H]1N[C@@H](CC(C)(C)C)[C@](C#N)(c2ccc(Cl)cc2F)[C@H]1c1cccc(Cl)c1F [idasanutlin]
Outline: as §1

[15] = compound: COc1cc2nc(-c3cc(F)ccc3O)nc(N[C@@H]3CNC[C@H]3C(C)(C)O)c2cc1OC
Outline: as §1

[16] = compound: CS(=O)(=O)CCNCc1ccc(-c2ccc3ncnc(Nc4ccc(OCc5cccc(F)c5)c(Cl)c4)c3c2)o1 [lapatinib]
Outline: as §1

[17] = compound: CS(=O)(=O)N1CCN(Cc2cc3nc(-c4cccc5[nH]ncc45)nc(N4CCOCC4)c3s2)CC1 [pictilisib]
Outline: as §1

[18] = compound: COc1cc(Nc2ncc3c(n2)-c2ccc(Cl)cc2C(c2c(F)cccc2OC)=NC3)ccc1C(=O)O [alisertib]
Outline: as §1

[19] = compound: COc1cc2ncnc(Nc3ccc(F)c(Cl)c3)c2cc1OCCCN1CCOCC1 [gefitinib]
Outline: as §1

[20] = compound: COc1cccc2cc(-c3nc([C@H]4CC[C@H](C(=O)O)CC4)n4ncnc(N)c34)[nH]c12
Outline: as §1

Measured: log2 fold change

POGZ (UniProt Q7Z3K3)
inactive: [1] -0.134 | [2] -0.186 | [3] -0.065 | [4] -0.071 | [5] 0.056 | [6] -0.162 | [7] 0.196 | [8] 0.136 | [9] -0.02 | [10] -0.043 | [11] -0.066 | [12] -0.021 | [13] 0.008 | [14] 0.01 | [15] 0.095 | [16] -0.086 | [17] 0.082

PIK3CD (UniProt O00329)
Sequence of UniProt O00329 (O00329 whole entry, looked up): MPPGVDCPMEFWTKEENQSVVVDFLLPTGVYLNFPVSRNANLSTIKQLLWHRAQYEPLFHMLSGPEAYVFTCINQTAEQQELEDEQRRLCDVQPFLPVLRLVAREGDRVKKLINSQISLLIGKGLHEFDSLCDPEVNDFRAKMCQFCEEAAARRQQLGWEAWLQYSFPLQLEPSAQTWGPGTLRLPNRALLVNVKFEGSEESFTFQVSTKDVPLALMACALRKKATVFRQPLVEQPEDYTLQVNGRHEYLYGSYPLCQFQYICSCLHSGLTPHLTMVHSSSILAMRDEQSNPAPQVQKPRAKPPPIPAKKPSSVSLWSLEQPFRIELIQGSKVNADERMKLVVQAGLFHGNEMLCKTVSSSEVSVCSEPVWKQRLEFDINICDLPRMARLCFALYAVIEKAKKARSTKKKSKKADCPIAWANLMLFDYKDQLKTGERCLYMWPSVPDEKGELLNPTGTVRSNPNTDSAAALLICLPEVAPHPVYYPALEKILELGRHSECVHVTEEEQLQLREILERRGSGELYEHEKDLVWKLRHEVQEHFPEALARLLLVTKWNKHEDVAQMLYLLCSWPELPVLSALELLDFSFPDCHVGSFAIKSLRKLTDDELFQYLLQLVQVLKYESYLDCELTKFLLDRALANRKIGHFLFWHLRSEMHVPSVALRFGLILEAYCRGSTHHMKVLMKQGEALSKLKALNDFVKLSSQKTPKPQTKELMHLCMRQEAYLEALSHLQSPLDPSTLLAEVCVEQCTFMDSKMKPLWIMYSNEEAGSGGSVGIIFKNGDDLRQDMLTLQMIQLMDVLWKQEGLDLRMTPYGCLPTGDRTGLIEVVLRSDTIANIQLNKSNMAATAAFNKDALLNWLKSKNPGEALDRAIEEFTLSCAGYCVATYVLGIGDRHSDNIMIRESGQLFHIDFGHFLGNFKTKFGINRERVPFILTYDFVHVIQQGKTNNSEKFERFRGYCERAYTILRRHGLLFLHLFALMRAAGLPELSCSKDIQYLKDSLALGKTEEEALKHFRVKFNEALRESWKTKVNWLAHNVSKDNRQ
inactive: [1] -0.124 | [2] -0.106 | [3] 0.055 | [4] 0.003 | [5] 0.08 | [6] -0.218 | [7] 0.182 | [8] 0.089 | [9] -0.019 | [10] -0.062 | [11] -0.016 | [12] 0.029 | [13] -0.098 | [14] 0.105 | [15] 0.02 | [16] -0.018

PBX2 (UniProt P40425)
inactive: [1] 0.082 | [2] -0.023 | [3] -0.141 | [4] -0.069 | [5] -0.022 | [6] -0.36 | [8] -0.046 | [10] -0.044 | [11] 0.132 | [12] -0.055 | [13] 0.115 | [14] 0.102 | [18] -0.027 | [15] -0.114 | [19] -0.02 | [20] 0 | [16] 0.014 | [17] 0.01

PRUNE1 (UniProt Q86TP1)
Sequence of UniProt Q86TP1 (Q86TP1 whole entry, looked up): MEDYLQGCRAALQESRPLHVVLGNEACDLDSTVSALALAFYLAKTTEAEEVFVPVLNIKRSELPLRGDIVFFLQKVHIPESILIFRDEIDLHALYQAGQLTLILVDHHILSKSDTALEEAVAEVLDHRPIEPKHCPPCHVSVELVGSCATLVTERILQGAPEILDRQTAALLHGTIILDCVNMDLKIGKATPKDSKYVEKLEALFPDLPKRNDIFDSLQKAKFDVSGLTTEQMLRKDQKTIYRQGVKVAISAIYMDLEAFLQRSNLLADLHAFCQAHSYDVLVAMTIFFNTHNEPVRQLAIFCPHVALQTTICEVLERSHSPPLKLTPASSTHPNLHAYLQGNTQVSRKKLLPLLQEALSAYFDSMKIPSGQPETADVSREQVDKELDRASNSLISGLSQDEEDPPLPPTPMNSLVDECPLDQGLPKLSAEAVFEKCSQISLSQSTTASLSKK
inactive: [1] -0.071 | [2] -0.045 | [3] -0.053 | [4] 0.017 | [5] 0.007 | [6] -0.05 | [7] 0.027 | [8] 0.033 | [9] 0.006 | [10] 0.005 | [11] -0.083 | [12] -0.047 | [13] 0.026 | [14] 0.023 | [18] 0.091 | [15] 0.059 | [19] 0.006 | [20] -0.007 | [16] -0.038 | [17] 0.072

PTPA (UniProt A6PVN8)
inactive: [1] 0.21 | [2] 0.003 | [3] 0.034 | [4] 0.131 | [5] -0.133 | [6] -0.045 | [7] 0.072 | [8] -0.008 | [9] 0.077 | [10] 0.039 | [12] 0.019 | [13] -0.143 | [14] 0.09 | [18] -0.383 | [15] -0.085 | [19] 0.021 | [20] 0.297 | [16] 0.043 | [17] 0.035

PFAS (UniProt O15067)
active: [5] -0.324 | [17] -0.449
inactive: [1] -0.043 | [2] 0 | [3] -0.066 | [4] 0.046 | [6] -0.029 | [7] 0 | [8] 0.251 | [9] 0.011 | [10] -0.075 | [11] 0.149 | [12] -0.045 | [13] 0.069 | [14] 0.085 | [18] 0.029 | [15] 0.26 | [19] -0.005 | [20] 0.013 | [16] -0.063

PEX5 isoform 4 (UniProt P50542)
inactive: [1] -0.425 | [2] -0.207 | [3] -0.088 | [4] 0.077 | [5] 0.178 | [6] 0.006 | [8] 0.182 | [10] -0.097 | [12] 0.064 | [13] -0.048 | [14] -0.15

PRKAR2B (UniProt P31323)
inactive: [1] -0.024 | [3] -0.053 | [4] 0.02 | [5] -0.168 | [6] -0.191 | [7] 0.086 | [8] 0.014 | [9] 0.069 | [10] -0.004 | [11] -0.032 | [12] 0.06 | [13] 0.153 | [14] 0.05 | [18] -0.007 | [19] -0.026 | [20] -0.024 | [16] 0.048 | [17] -0.056
active: [2] -0.486 | [15] -0.63

PATL1 (UniProt Q86TB9)
inactive: [1] -0.075 | [2] -0.16 | [3] -0.127 | [4] -0.001 | [5] -0.135 | [6] -0.078 | [7] 0.131 | [8] 0.025 | [9] 0.155 | [10] -0.066 | [11] -0.015 | [12] -0.009 | [13] 0.076 | [14] 0.049 | [18] -0.035 | [15] -0.135 | [20] 0.069 | [16] 0.05 | [17] -0.115

PRKD2 isoform 3 (UniProt Q9BZL6)
Sequence of UniProt Q9BZL6 (Q9BZL6 whole entry, looked up): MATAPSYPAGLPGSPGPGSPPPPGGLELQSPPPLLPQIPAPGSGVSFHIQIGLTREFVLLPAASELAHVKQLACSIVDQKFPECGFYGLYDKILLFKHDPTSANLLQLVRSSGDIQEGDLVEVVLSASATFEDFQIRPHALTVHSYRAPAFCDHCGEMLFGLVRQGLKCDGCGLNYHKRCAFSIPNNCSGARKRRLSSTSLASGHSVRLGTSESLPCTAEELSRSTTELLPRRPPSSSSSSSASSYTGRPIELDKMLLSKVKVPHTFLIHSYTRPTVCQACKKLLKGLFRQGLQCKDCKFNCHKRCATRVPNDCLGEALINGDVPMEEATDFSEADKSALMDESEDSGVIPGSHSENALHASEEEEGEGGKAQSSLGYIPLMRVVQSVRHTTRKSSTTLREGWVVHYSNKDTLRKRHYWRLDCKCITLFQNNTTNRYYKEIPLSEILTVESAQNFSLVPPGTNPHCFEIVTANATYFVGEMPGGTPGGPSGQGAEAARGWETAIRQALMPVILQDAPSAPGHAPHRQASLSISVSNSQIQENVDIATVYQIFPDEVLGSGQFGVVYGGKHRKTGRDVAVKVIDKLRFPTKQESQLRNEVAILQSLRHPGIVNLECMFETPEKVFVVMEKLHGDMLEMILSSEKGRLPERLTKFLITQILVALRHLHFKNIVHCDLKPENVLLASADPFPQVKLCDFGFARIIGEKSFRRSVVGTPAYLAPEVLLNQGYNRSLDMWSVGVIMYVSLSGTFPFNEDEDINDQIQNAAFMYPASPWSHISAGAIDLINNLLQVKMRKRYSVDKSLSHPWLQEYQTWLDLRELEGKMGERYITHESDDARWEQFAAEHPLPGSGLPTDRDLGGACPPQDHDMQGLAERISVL
inactive: [1] -0.031 | [2] -0.273 | [3] 0.034 | [4] 0 | [5] -0.242 | [6] -0.004 | [8] -0.075 | [10] -0.024 | [11] -0.05 | [12] -0.037 | [13] -0.125 | [14] 0.078 | [18] -0.03 | [15] -0.042 | [19] -0.159 | [20] 0.033 | [16] -0.011 | [17] -0.17

PPP6R1 (UniProt Q9UPN7)
Sequence of UniProt Q9UPN7 (Q9UPN7 whole entry, looked up): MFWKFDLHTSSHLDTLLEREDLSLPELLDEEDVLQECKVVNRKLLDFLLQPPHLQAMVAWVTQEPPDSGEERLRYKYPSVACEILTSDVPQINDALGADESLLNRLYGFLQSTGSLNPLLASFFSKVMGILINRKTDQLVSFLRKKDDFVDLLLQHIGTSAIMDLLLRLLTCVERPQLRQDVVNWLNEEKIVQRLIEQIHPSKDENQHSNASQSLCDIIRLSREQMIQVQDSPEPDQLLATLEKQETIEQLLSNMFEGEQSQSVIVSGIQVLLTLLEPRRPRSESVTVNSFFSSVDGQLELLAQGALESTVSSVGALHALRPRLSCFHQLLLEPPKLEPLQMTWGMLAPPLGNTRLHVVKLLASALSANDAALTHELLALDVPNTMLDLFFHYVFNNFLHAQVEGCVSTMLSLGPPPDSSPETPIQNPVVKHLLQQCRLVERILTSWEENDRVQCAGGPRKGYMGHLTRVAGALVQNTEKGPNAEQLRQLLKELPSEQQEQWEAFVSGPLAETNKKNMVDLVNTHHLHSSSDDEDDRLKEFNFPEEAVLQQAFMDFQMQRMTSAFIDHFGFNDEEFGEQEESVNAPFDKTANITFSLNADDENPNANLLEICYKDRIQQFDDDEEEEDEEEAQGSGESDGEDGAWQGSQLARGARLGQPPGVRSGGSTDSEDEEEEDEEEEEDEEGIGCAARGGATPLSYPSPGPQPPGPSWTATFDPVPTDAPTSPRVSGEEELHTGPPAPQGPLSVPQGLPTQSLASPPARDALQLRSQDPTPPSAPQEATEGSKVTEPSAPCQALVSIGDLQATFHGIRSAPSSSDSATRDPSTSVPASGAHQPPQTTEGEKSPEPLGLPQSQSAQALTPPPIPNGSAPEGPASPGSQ
inactive: [1] 0.058 | [2] -0.064 | [3] -0.017 | [4] -0.08 | [5] 0.038 | [6] -0.058 | [7] -0.013 | [8] -0.044 | [9] 0.034 | [10] -0.027 | [11] -0.002 | [12] -0.072 | [13] -0.005 | [14] -0.032 | [18] -0.098 | [15] -0.055 | [19] 0.012 | [20] 0.014 | [16] 0.016 | [17] 0

PIK3R1 (UniProt P27986)
inactive: [1] 0.014 | [2] 0.001 | [3] -0.079 | [4] -0.017 | [5] -0.014 | [6] -0.06 | [7] 0.052 | [8] 0.022 | [9] 0.08 | [10] -0.024 | [11] 0.01 | [12] -0.041 | [13] -0.002 | [14] -0.027 | [18] -0.075 | [15] 0.054 | [19] 0.045 | [20] 0.014 | [16] -0.005 | [17] 0.048

PARL (UniProt Q9H300)
Sequence of UniProt Q9H300 (Q9H300 whole entry, looked up): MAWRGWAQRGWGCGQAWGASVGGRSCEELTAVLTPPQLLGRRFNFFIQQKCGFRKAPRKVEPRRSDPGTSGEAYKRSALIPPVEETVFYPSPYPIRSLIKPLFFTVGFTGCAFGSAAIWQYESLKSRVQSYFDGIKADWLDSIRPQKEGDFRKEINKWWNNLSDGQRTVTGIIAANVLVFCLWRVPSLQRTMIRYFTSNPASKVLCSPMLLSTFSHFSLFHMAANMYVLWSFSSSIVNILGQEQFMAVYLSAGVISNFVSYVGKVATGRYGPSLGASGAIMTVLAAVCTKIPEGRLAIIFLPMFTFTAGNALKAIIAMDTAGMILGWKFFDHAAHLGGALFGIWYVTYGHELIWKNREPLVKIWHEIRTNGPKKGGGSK
inactive: [1] 0.056 | [2] 0.019 | [3] 0.026 | [4] -0.053 | [5] 0.025 | [6] -0.011 | [7] -0.005 | [8] -0.052 | [9] 0.029 | [10] 0.015 | [11] -0.061 | [12] -0.091 | [13] -0.034 | [14] -0.068 | [18] -0.016 | [15] -0.2 | [19] 0.038 | [20] 0.08 | [16] 0.04 | [17] 0.011

PMPCB (UniProt O75439)
inactive: [1] 0.001 | [2] 0.051 | [3] -0.073 | [4] -0.068 | [5] 0.005 | [6] -0.042 | [7] -0.033 | [8] -0.003 | [9] -0.022 | [10] -0.029 | [11] -0.046 | [12] 0.036 | [13] 0.047 | [14] -0.122 | [18] -0.078 | [15] 0.046 | [19] 0.006 | [20] 0.008 | [16] -0.054 | [17] -0.012

PPP1CA (UniProt P62136)
Sequence of UniProt P62136 (P62136 whole entry, looked up): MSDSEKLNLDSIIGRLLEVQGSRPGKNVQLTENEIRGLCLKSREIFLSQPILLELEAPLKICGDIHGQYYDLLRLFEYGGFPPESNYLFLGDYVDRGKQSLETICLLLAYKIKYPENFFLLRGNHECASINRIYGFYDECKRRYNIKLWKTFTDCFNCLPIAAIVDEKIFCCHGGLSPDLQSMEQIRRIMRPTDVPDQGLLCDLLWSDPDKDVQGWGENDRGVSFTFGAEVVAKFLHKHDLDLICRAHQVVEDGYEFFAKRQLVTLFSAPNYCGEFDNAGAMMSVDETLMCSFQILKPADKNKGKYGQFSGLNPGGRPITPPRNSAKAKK
inactive: [1] 0.036 | [2] -0.03 | [3] -0.027 | [4] -0.024 | [5] -0.009 | [6] -0.033 | [7] -0.008 | [8] -0.028 | [9] -0.009 | [10] 0.018 | [12] 0.012 | [13] -0.032 | [14] 0.016 | [18] 0.024 | [15] 0.015 | [19] 0.032 | [20] 0.023 | [16] 0.001 | [17] 0.013
active: [11] 0.263

PI4K2B (UniProt Q8TCG2)
Sequence of UniProt Q8TCG2 (Q8TCG2 whole entry, looked up): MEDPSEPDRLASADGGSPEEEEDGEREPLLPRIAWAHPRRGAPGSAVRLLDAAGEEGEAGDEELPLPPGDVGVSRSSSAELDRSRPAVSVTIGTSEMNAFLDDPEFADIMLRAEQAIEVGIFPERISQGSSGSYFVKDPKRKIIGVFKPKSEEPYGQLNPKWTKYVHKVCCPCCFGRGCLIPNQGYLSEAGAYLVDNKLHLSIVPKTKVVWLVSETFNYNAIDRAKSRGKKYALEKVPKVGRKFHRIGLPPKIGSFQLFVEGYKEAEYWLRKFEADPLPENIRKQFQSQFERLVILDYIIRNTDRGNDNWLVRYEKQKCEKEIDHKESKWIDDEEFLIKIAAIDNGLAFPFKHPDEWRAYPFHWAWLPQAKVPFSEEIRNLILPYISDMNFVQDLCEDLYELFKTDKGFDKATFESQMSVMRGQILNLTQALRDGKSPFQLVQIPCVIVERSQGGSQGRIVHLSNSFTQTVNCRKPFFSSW
inactive: [1] -0.067 | [2] 0.04 | [3] -0.05 | [4] 0.028 | [5] -0.016 | [6] 0.003 | [7] 0.097 | [8] -0.096 | [9] -0.148 | [10] -0.099 | [11] -0.035 | [12] -0.059 | [13] -0.014 | [14] -0.034 | [18] -0.059 | [19] 0.4 | [20] -0.054 | [17] 0.051

PGGT1B (UniProt P53609)
Sequence of UniProt P53609 (P53609 whole entry, looked up): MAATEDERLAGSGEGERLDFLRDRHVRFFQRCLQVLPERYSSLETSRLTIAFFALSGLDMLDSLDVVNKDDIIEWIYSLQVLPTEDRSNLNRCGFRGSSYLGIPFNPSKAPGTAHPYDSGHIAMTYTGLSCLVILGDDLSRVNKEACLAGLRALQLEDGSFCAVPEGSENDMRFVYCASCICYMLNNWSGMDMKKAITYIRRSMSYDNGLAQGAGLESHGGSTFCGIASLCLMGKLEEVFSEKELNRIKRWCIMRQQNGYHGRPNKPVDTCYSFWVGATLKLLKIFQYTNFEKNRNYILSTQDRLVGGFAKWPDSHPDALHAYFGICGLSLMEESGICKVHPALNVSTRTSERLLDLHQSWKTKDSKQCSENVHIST
inactive: [1] 0 | [2] 0.121 | [3] -0.014 | [4] -0.047 | [5] -0.025 | [6] 0.001 | [7] -0.032 | [8] -0.017 | [9] 0.013 | [11] -0.112 | [12] 0.047 | [13] -0.006 | [14] -0.025 | [18] -0.03 | [15] -0.031 | [19] -0.013 | [20] 0.058 | [16] -0.019 | [17] 0.037
active: [10] 0.227
